Assay results taken from the supplement of paper PMC4466140.

Tests used:
Experiment in all cases: SPOT peptide array binding signal intensity (averaged, normalized) (arbitrary units (background-subtracted, floor 0; scale differs between SH3 domains)); higher = stronger binding of the SH3 domain to the peptide
[1] = target: AgAbp1
How it was run: (§1)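 Peptides were synthetic 15-mers on cellulose membranes, with every cysteine replaced by serine. They were incubated overnight at 4°C with GST-SH3 domains from four yeast species at 10 μg/ml in TBS-based blocking buffer. Binding signal, the replicate-averaged normalized and background-subtracted spot intensity, is in arbitrary units that differ between domains.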

[2] = target: AgBbc1
How it was run: as §1

[3] = target: AgBem1-D1
How it was run: as §1

[4] = target: AgBzz1-D1
How it was run: as §1

[5] = target: AgBzz1-D2
How it was run: as §1

[6] = target: AgCyk3
How it was run: as §1

[7] = target: AgFus1
How it was run: as §1

[8] = target: AgHof1
How it was run: as §1

[9] = target: AgHse1
How it was run: as §1

[10] = target: AgLsb1
How it was run: as §1

[11] = target: AgLsb4
How it was run: as §1

[12] = target: AgMyo5
How it was run: as §1

[13] = target: AgNbp2
How it was run: as §1

[14] = target: AgRvs167
How it was run: as §1

[15] = target: AgSho1
How it was run: as §1

[16] = target: AgSla1-D1-D2
How it was run: as §1

[17] = target: AgSla1-D3
How it was run: as §1

[18] = target: CaAbp1-D1
How it was run: as §1

[19] = target: CaAbp1-D2
How it was run: as §1

[20] = target: CaBbc1
How it was run: as §1

[21] = target: CaBem1-D1
How it was run: as §1

[22] = target: CaBzz1-D1
How it was run: as §1

[23] = target: CaBzz1-D2
How it was run: as §1

[24] = target: CaCyk3
How it was run: as §1

[25] = target: CaFus1
How it was run: as §1

[26] = target: CaHof1
How it was run: as §1

[27] = target: CaHse1
How it was run: as §1

[28] = target: CaLsb1
How it was run: as §1

[29] = target: CaLsb4
How it was run: as §1

[30] = target: CaMyo5
How it was run: as §1

[31] = target: CaNbp2
How it was run: as §1

[32] = target: CaRvs167
How it was run: as §1

[33] = target: CaRvs167-3
How it was run: as §1

[34] = target: CaSho1
How it was run: as §1

[35] = target: CaSla1-D1-D2
How it was run: as §1

[36] = target: CaSla1-D3
How it was run: as §1

[37] = target: ScAbp1
How it was run: as §1

[38] = target: ScBbc1
How it was run: as §1

[39] = target: ScBem1-D1
How it was run: as §1

[40] = target: ScBzz1-D1
How it was run: as §1

[41] = target: ScBzz1-D2
How it was run: as §1

[42] = target: ScCyk3
How it was run: as §1

[43] = target: ScFus1
How it was run: as §1

[44] = target: ScHof1
How it was run: as §1

[45] = target: ScHse1
How it was run: as §1

[46] = target: ScLsb1
How it was run: as §1

[47] = target: ScLsb2
How it was run: as §1

[48] = target: ScLsb3
How it was run: as §1

[49] = target: ScLsb4
How it was run: as §1

[50] = target: ScMyo3
How it was run: as §1

[51] = target: ScMyo5
How it was run: as §1

[52] = target: ScNbp2
How it was run: as §1

[53] = target: ScPex13
How it was run: as §1

[54] = target: ScRvs167
How it was run: as §1

[55] = target: ScSho1
How it was run: as §1

[56] = target: ScSla1-D1-D2
How it was run: as §1

[57] = target: ScSla1-D3
How it was run: as §1

[58] = target: SpAbp1-D1
How it was run: as §1

[59] = target: SpBbc1
How it was run: as §1

[60] = target: SpBzz1-D1
How it was run: as §1

[61] = target: SpBzz1-D2
How it was run: as §1

[62] = target: SpCyk3
How it was run: as §1

[63] = target: SpHof1
How it was run: as §1

[64] = target: SpHof1-2
How it was run: as §1

[65] = target: SpHof1-3
How it was run: as §1

[66] = target: SpHse1
How it was run: as §1

[67] = target: SpLsb1
How it was run: as §1

[68] = target: SpLsb4
How it was run: as §1

[69] = target: SpMyo1
How it was run: as §1

[70] = target: SpNbp2
How it was run: as §1

[71] = target: SpPex13
How it was run: as §1

[72] = target: SpRvs167
How it was run: as §1

[73] = target: SpSla1-D1-D2
How it was run: as §1

[74] = target: SpSla1-D3
How it was run: as §1

For IKTRSVPKIPSIESV, the “SPOT peptide array binding signal intensity” value [1] was 9, the “SPOT peptide array binding signal intensity” value [2] was 78.8 and the “SPOT peptide array binding signal intensity” value [3] was 40. The “SPOT peptide array binding signal intensity” value [4] was 24.5, the “SPOT peptide array binding signal intensity” value [5] was 33.5 and the “SPOT peptide array binding signal intensity” value [6] was 1. The “SPOT peptide array binding signal intensity” value [7] was 4, the “SPOT peptide array binding signal intensity” value [8] was 27.8 and the “SPOT peptide array binding signal intensity” value [9] was 19.5. For the same binder, the “SPOT peptide array binding signal intensity” value [10] was 71, the “SPOT peptide array binding signal intensity” value [11] was 873 and the “SPOT peptide array binding signal intensity” value [12] was 0.75. The “SPOT peptide array binding signal intensity” value [13] was 2650, the “SPOT peptide array binding signal intensity” value [14] was 12.7 and the “SPOT peptide array binding signal intensity” value [15] was 3. For the same binder, the “SPOT peptide array binding signal intensity” value [16] was at most 0, the “SPOT peptide array binding signal intensity” value [17] was at most 0 and the “SPOT peptide array binding signal intensity” value [18] was 182. The “SPOT peptide array binding signal intensity” value [19] was 82, the “SPOT peptide array binding signal intensity” value [20] was 604 and the “SPOT peptide array binding signal intensity” value [21] was 0.5. The “SPOT peptide array binding signal intensity” value [22] was 197, the “SPOT peptide array binding signal intensity” value [23] was 245 and the “SPOT peptide array binding signal intensity” value [24] was 85.5. For the same binder, the “SPOT peptide array binding signal intensity” value [25] was 32.5, the “SPOT peptide array binding signal intensity” value [26] was at most 0 and the “SPOT peptide array binding signal intensity” value [27] was 5. For the same binder, the “SPOT peptide array binding signal intensity” value [28] was at most 0, the “SPOT peptide array binding signal intensity” value [29] was 1880 and the “SPOT peptide array binding signal intensity” value [30] was 1.25. For the same binder, the “SPOT peptide array binding signal intensity” value [31] was 320, the “SPOT peptide array binding signal intensity” value [32] was 339 and the “SPOT peptide array binding signal intensity” value [33] was 15. For the same binder, the “SPOT peptide array binding signal intensity” value [34] was at most 0, the “SPOT peptide array binding signal intensity” value [35] was 123 and the “SPOT peptide array binding signal intensity” value [36] was at most 0. The “SPOT peptide array binding signal intensity” value [37] was 11, the “SPOT peptide array binding signal intensity” value [38] was 37.8 and the “SPOT peptide array binding signal intensity” value [39] was 38.5. The “SPOT peptide array binding signal intensity” value [40] was 26, the “SPOT peptide array binding signal intensity” value [41] was 13 and the “SPOT peptide array binding signal intensity” value [42] was at most 0. The “SPOT peptide array binding signal intensity” value [43] was at most 0, the “SPOT peptide array binding signal intensity” value [44] was 16.2 and the “SPOT peptide array binding signal intensity” value [45] was 26. For the same binder, the “SPOT peptide array binding signal intensity” value [46] was 4, the “SPOT peptide array binding signal intensity” value [47] was 61 and the “SPOT peptide array binding signal intensity” value [48] was 4820. For the same binder, the “SPOT peptide array binding signal intensity” value [49] was 1030, the “SPOT peptide array binding signal intensity” value [50] was 4.5 and the “SPOT peptide array binding signal intensity” value [51] was 7. For the same binder, the “SPOT peptide array binding signal intensity” value [52] was 3220, the “SPOT peptide array binding signal intensity” value [53] was 633 and the “SPOT peptide array binding signal intensity” value [54] was 2950. The “SPOT peptide array binding signal intensity” value [55] was 25.5, the “SPOT peptide array binding signal intensity” value [56] was 146 and the “SPOT peptide array binding signal intensity” value [57] was 38.5. The “SPOT peptide array binding signal intensity” value [58] was 5, the “SPOT peptide array binding signal intensity” value [59] was 28.8 and the “SPOT peptide array binding signal intensity” value [60] was 236. For the same binder, the “SPOT peptide array binding signal intensity” value [61] was 0.5, the “SPOT peptide array binding signal intensity” value [62] was at most 0 and the “SPOT peptide array binding signal intensity” value [63] was 6. For the same binder, the “SPOT peptide array binding signal intensity” value [64] was 9, the “SPOT peptide array binding signal intensity” value [65] was 150 and the “SPOT peptide array binding signal intensity” value [66] was at most 0. The “SPOT peptide array binding signal intensity” value [67] was 24.2, the “SPOT peptide array binding signal intensity” value [68] was 6060 and the “SPOT peptide array binding signal intensity” value [69] was 11.5. For the same binder, the “SPOT peptide array binding signal intensity” value [70] was at most 0, the “SPOT peptide array binding signal intensity” value [71] was at most 0 and the “SPOT peptide array binding signal intensity” value [72] was 1930. The “SPOT peptide array binding signal intensity” value [73] was 4 and the “SPOT peptide array binding signal intensity” value [74] was 1.
